Measurements from PubChem BioAssay.
Activity calls are given as the source filed them.

Tests used:
[1] = compound effects on lung adenocarcinoma cell viability – A549, calcein-AM fluorescence, 48 h, basal, profiling panel (AID 1162); details: higher = more signal
[2] = compound effects on differentiated 3T3-L1 adipocyte viability – cell-based, 3T3-L1 adipocytes, calcein-AM fluorescence, 48 h, basal, profiling panel (AID 1163); details: 3T3-L1 adipocytes viability, higher = more signal
[3] = compound effects on hepatocellular carcinoma cell viability – HepG2, calcein-AM fluorescence, 48 h, basal, profiling panel (AID 1164); details: higher = more signal
[4] = compound effects on multiple myeloma cell viability – MM1S, calcein-AM fluorescence, 48 h, basal, profiling panel (AID 1165); details: higher = more signal;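 note: viability of MM1S multiple myeloma cells under basal unstimulated conditions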
[5] = calcein-AM signal in unstimulated myeloma cells – cell-based, calcein-AM fluorescence, 48 h, PK04 Diversity Set, profiling panel (AID 1166); details: RPMI8226 myeloma viability, higher = more signal;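 note: cells grown under basal conditions without added stimulus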
[6] = JC-1 mitochondrial signal, unstimulated HepG2 cells – cell-based, JC-1 fluorescence, 24 h, 100 nL compound, profiling panel (AID 1167); details: HepG2 mitochondrial potential, higher = more signal
[7] = JC-1 mitochondrial signal, unstimulated adipocytes – cell-based, JC-1 fluorescence, 3T3-L1 adipocytes, 24 h, 100 nL compound, profiling panel (AID 1168); details: JC-1 mitochondrial fluorescence, higher = more signal, called active from +8 up or from −8 down
[8] = JC-1 mitochondrial signal, unstimulated myeloma cells – cell-based, JC-1 fluorescence, RPMI8226, 24 h, 100 nL compound, profiling panel (AID 1169); details: JC-1 mitochondrial potential fluorescence, higher = more signal
[9] = JC-1 mitochondrial signal, unstimulated MM1S myeloma – cell-based, JC-1 fluorescence, 24 h, 100 nL compound, profiling panel (AID 1170); details: MM1S mitochondrial potential, higher = more signal
[10] = resazurin metabolic signal in A549 cells – cell-based, resazurin fluorescence, 24 h, PK04 Diversity Set, profiling panel (AID 1171); details: A549 viability, higher = more signal, called active from +8 up or from −8 down
Note: test concentration not given here.

Row | SMILES | z-score [1] | z-score [2] | z-score [3] | z-score [4] | z-score [5] | z-score [6] | z-score [7] | z-score [8] | z-score [9] | z-score [10]
1 | O=C1C2C=CC(C(O)c3cccs3)N(Nc3ccccc3F)C2C(=O)N1c1ccccc1 (stereo not given) | -0.543 | 0.289 | -0.901 | 0.46 | 0.167 | -0.686 | 0.321 (inactive) | 0.635 | -0.947 | 0.433 (inactive)
2 | COc1ccc(C(=O)Nc2cccc(CN3C(=O)[C@@]4(O[C@@H](CCn5cc(CCO)nn5)[C@H]([Si](C)(C)c5ccc(OC)cc5)[C@H]4C)c4ccccc43)c2)cc1 | -1.31 | -0.599 | -4.58 | -2.88 | -4.33 | 0.254 | 0.285 (inactive) | -0.136 | -2.3 | -4.55 (inactive)
3 | COc1cc(C(O)C2C=CC3C(=O)N(c4ccccc4)C(=O)C3N2Nc2ccc(C#N)cc2)cc(OC)c1OC (stereo not given) | -1.26 | 0.0434 | -0.272 | 0.0375 | -0.269 | -1.36 | -1.51 (inactive) | 0.433 | -0.314 | -0.404 (inactive)
4 | [N-]=[N+]=NCc1ccccc1C[C@@]1(C(=O)NCC(O)CO)N=C(c2ccc(OCCCO)cc2)O[C@@H]1c1ccccc1CN=[N+]=[N-] (stereo not given in full) | -1.05 | 0.208 | -0.0726 | -1.4 | -2.2 | -0.382 | -1.04 (inactive) | -0.762 | -0.737 | -0.2 (inactive)
5 | Cc1ccc([C@H]2[C@H](C(=O)O)[C@H](Sc3ccccc3)[C@@H](C(C)C)N2S(=O)(=O)c2ccc(C)cc2)cc1 | -0.74 | -0.594 | -0.447 | -0.0237 | -0.802 | -1.63 | 0.327 (inactive) | -0.199 | -0.437 | -0.064 (inactive)
6 | CN(C)CCCCNC(=O)[C@H]1C[C@H]2C(=O)N[C@@H](Cc3ccccc3)C(=O)N2[C@H]1c1ccc(O)cc1 | -0.451 | 0.7 | -0.98 | -0.417 | 0.287 | -0.77 | -0.248 (inactive) | -0.136 | -0.149 | -0.1 (inactive)
7 | CC(C)C(=C=CC[C@H](O)c1cccc(OCCO)c1)C[C@H](O)COCc1ccccc1 | -0.0353 | -0.27 | -0.0485 | 0.0675 | -0.524 | -0.42 | -0.711 (inactive) | 0.259 | -0.615 | 1.25 (inactive)
8 | CCCCC(O)C1C=CC2C(=O)N(C3CCCCC3)C(=O)C2N1Nc1ccc(OC)cc1 (stereo not given) | -0.875 | 0.325 | -0.572 | 0.0802 | -1.22 | -0.307 | -0.109 (inactive) | -0.111 | 0.024 | 0.112 (inactive)
9 | O=C1O[C@@H](c2ccccc2)[C@@H](c2ccccc2)N2[C@@H](c3ccc(O)cc3)[C@]3(C(=O)Nc4ccc(C#CC5(O)CCCCCC5)cc43)[C@@H](C(=O)N3CCCCCCC3)[C@H]12 | 0.476 | 0.49 | 1.04 | 0.0939 | -1.34 | -1.36 | 0.076 (inactive) | -0.764 | -0.664 | -0.314 (inactive)
10 | CN(C)C(=O)[C@]1(CCC(=O)OC(C)(C)C)N=C(c2ccc(OCCCO)cc2)O[C@@H]1c1ccccc1N=[N+]=[N-] | 0.0413 | 0.473 | 0.333 | -0.629 | 0.0141 | 2.25 | 2.52 (inactive) | -0.568 | -0.325 | 1.84 (inactive)
11 | O=C1OCC=C[C@H]2OC34C=CCN(c5ccc(Cl)cc5)C(=O)[C@H]3N(CCCCCCO)C(=O)[C@@H]4[C@@H]12 (stereo not given in full) | 0.32 | -0.122 | 0.955 | 1.12 | 0.057 | 0.715 | 0.26 (inactive) | 0.231 | 1.5 | 1.12 (inactive)
12 | COC(=O)[C@]1(Cc2ccccc2N=[N+]=[N-])N=C(c2ccc(OCCCO)cc2)O[C@@H]1c1ccccc1N=[N+]=[N-] | -3.83 | -0.504 | -5.54 | -3.59 | -3.94 | -2.39 | -0.708 (inactive) | -1.2 | -2.8 | -2.87 (inactive)
13 | C=CC(=C)C1=CCO[C@@H]1[C@H]1CCCN1S(=O)(=O)c1ccccc1[N+](=O)[O-] | -0.387 | 1.19 | 0.324 | -1.69 | -1.07 | 0.248 | -0.736 (inactive) | -0.112 | -0.233 | 0.707 (inactive)
14 | NCCCCCCNC(=O)[C@H]1C[C@H]2C(=O)NCC(=O)N2[C@H]1c1cccc(OCCO)c1 | 2.15 | -0.143 | 0.674 | -0.0318 | 0.554 | 2.48 | -0.194 (inactive) | -0.417 | 0.535 | 1.34 (inactive)
15 | Cc1ccc(S[C@]2(C(=O)NCc3ccccc3)CC(=O)N(Cc3ccccc3)[C@@H]2c2ccc(CO)cc2)cc1 | 0.778 | 0.147 | 0.0772 | -0.195 | -0.615 | -0.452 | 0.645 (inactive) | 0.0195 | -0.172 | -0.114 (inactive)
16 | CC(C)(C)OC(=O)CC[C@]1(C(=O)N2CCCCC2)N=C(c2ccc(OCCCO)cc2)O[C@H]1c1ccccc1N=[N+]=[N-] | 1.12 | 0.768 | 0.63 | -2.03 | -0.99 | 1.18 | 1.92 (inactive) | -0.862 | -0.715 | -0.0762 (inactive)

Row | SMILES | z-score [1] | z-score [2] | z-score [3] | z-score [4] | z-score [5] | z-score [6] | z-score [7] | z-score [8] | z-score [9] | z-score [10]
17 | O=C1O[C@H](c2ccccc2)[C@H](c2ccccc2)N2[C@H]1[C@@H](C(=O)N1CCN(c3ncccn3)CC1)[C@]1(C(=O)Nc3ccccc31)[C@H]2c1ccc(OCCO)cc1 | 0.404 | 1.35 | 0.121 | 0.0498 | -2.17 | -0.592 | 1.53 (inactive) | -1.16 | -0.537 | 1.18 (inactive)
18 | COc1ccc([Si](C)(C)[C@H]2[C@H](CCn3cc(CCO)nn3)O[C@@]3(C(=O)N(Cc4ccc(N5CCOC5=O)cc4)c4ccccc43)[C@@H]2C)cc1 | 0.252 | 0.469 | 0.161 | -3.07 | -2.73 | 0.484 | 0.854 (inactive) | -0.911 | -1.33 | -1.75 (inactive)
19 | COCCOC(=O)N1C(=O)[C@@]2(c3cc(C#CCC(C(=O)OC)C(=O)OC)ccc31)[C@H](C(=O)N1CCN(c3ncccn3)CC1)[C@H]1C(=O)O[C@H](c3ccccc3)[C@H](c3ccccc3)N1[C@@H]2c1ccc(OCCO)cc1 | 1.68 | 1.02 | 0.674 | 0.65 | 1.21 | -0.656 | 1.86 (inactive) | -0.303 | -1.16 | 0.665 (inactive)
20 | COC(=O)[C@@]1(Cc2ccccc2)[C@H]2c3cc(C(=O)N4CCCC4)n(Cc4ccc(C)o4)c3C[C@H]2CN1C(=O)c1ccccc1 | -1.25 | 0.726 | 0.252 | -1.47 | -2.33 | 1.78 | -0.753 (inactive) | -1.02 | -0.449 | -0.646 (inactive)
21 | C=C(C(=O)CC[C@H](OC(C)=O)c1ccc(OCCO)cc1)C(C)C | -0.809 | -0.38 | -1.22 | -0.984 | -1.73 | -1.05 | -0.00642 (inactive) | 0.364 | 0.19 | -0.358 (inactive)
22 | COCCOC(=O)N1C(=O)[C@@]2(c3cc(C#CCNC(N)=O)ccc31)[C@H](c1ccc(O)cc1)N1[C@H](c3ccccc3)[C@H](c3ccccc3)OC(=O)[C@H]1[C@@H]2C(=O)NC[C@H](O)c1ccccc1 | -0.276 | -0.202 | 0.108 | 0.208 | -0.197 | -1.48 | -0.563 (inactive) | 0.326 | -0.0292 | -0.803 (inactive)
23 | CCOC(=O)C1=C[C@@H](CC)N(S(=O)(=O)c2ccc(C)cc2)[C@H]1c1ccccc1 | -0.934 | -0.167 | -0.342 | -0.922 | -1.37 | -0.378 | -1.31 (inactive) | 0.649 | -0.894 | 1.46 (inactive)
24 | CCOC(=O)C1=CC[C@@H](c2ccccc2)N(S(=O)(=O)c2ccc(C)cc2)[C@H]1C(=O)OCC | -0.613 | -0.467 | -0.111 | 0.884 | 0.0651 | 3 | 0.252 (inactive) | -0.619 | -1.24 | 0.706 (inactive)
25 | CCCC[C@H]1OB(O)C[C@H]2C1=C(C)C[C@H]1C(=O)N(Cc3ccccc3)C(=O)[C@H]12 | 0.601 | 0.379 | -0.152 | -0.551 | -0.0458 | -0.432 | 0.203 (inactive) | -0.333 | 0.625 | 0.174 (inactive)
26 | CC(C)c1ccc(NN2C(C(O)c3ccc(N(C)C)cc3)C=CC3C(=O)N(c4ccccc4)C(=O)C32)cc1 (stereo not given) | 1.1 | -1.62 | 0.974 | -0.36 | -0.368 | -0.337 | -1.22 (inactive) | 0.149 | -0.811 | -0.0686 (inactive)
27 | O=C1C2C=CC(C(O)c3ccc(-c4ccccc4)s3)N(n3cnnc3)C2C(=O)N1Cc1ccccc1 (stereo not given) | -0.787 | -0.293 | -0.638 | -0.593 | -1.87 | -0.666 | -0.878 (inactive) | -0.128 | 0.871 | -1 (inactive)
28 | CC(C)NC(=O)[C@@H]1c2ccccc2C(=O)N(Cc2ccccc2)[C@H]1c1ccc(CO)cc1 | 0.831 | -0.46 | -0.116 | -1.42 | -0.238 | 0.681 | -1.5 (inactive) | 0.00231 | -0.0636 | 0.748 (inactive)
29 | O=C1N(CCS(=O)(=O)c2ccccc2)Cc2ccccc2C[C@]12N=C(c1ccc(OCCCO)cc1)O[C@@H]2c1ccccc1 | 1.82 | 1.36 | 1.17 | 0.835 | -0.962 | -0.589 | 0.603 (inactive) | -1.08 | 0.309 | -3.17 (inactive)
30 | CCOC(=O)C1=CCC(c2ccc([N+](=O)[O-])cc2)N(S(=O)(=O)c2ccc(C)cc2)C1 (stereo not given) | -0.561 | -1.29 | 0.0862 | -0.0901 | -1.17 | 2.63 | -0.769 (inactive) | 0.877 | -2.12 | 0.395 (inactive)
31 | COc1ccc(C(O)C2C=CC3C(=O)NC(=O)C3N2Nc2ccccn2)cc1OCc1ccccc1 (stereo not given) | -1.11 | 0.119 | 0.222 | -0.042 | -1.22 | -1 | -0.479 (inactive) | -0.879 | 0.607 | -0.404 (inactive)
32 | O=C1N(CCS(=O)(=O)c2ccccc2)Cc2ccccc2[C@H]2OC(c3ccc(OCCCO)cc3)=N[C@@]12CCS(=O)(=O)c1ccccc1 | 1.02 | 1.46 | 1.19 | 0.222 | 0.117 | 0.0737 | 0.557 (inactive) | -0.81 | -0.848 | 0.908 (inactive)
